# Screen size: about 360,000 compounds; about 3,000 (0.83%) were called active. For the sample, actives were picked, then their nearest neighbours and some compounds at random. Values without a mark were called inactive. Rule as the data show it: active = inhibition above about 50%; inactive = the rest.
# Biological target: DNA (cytosine-5)-methyltransferase 1 (Homo sapiens) (UniProt P26358)
# Assay: inhibition of DNA methyltransferase DNMT1 – biochemical, molecular beacon, fluorescence, HinP1I cleavage, uHTS, primary screen (AID 588458)
# Conditions: at 10 µM, active compounds read high
# Chain of DNA (cytosine-5)-methyltransferase 1 (Homo sapiens) (P26358 504-1616 limits assumed): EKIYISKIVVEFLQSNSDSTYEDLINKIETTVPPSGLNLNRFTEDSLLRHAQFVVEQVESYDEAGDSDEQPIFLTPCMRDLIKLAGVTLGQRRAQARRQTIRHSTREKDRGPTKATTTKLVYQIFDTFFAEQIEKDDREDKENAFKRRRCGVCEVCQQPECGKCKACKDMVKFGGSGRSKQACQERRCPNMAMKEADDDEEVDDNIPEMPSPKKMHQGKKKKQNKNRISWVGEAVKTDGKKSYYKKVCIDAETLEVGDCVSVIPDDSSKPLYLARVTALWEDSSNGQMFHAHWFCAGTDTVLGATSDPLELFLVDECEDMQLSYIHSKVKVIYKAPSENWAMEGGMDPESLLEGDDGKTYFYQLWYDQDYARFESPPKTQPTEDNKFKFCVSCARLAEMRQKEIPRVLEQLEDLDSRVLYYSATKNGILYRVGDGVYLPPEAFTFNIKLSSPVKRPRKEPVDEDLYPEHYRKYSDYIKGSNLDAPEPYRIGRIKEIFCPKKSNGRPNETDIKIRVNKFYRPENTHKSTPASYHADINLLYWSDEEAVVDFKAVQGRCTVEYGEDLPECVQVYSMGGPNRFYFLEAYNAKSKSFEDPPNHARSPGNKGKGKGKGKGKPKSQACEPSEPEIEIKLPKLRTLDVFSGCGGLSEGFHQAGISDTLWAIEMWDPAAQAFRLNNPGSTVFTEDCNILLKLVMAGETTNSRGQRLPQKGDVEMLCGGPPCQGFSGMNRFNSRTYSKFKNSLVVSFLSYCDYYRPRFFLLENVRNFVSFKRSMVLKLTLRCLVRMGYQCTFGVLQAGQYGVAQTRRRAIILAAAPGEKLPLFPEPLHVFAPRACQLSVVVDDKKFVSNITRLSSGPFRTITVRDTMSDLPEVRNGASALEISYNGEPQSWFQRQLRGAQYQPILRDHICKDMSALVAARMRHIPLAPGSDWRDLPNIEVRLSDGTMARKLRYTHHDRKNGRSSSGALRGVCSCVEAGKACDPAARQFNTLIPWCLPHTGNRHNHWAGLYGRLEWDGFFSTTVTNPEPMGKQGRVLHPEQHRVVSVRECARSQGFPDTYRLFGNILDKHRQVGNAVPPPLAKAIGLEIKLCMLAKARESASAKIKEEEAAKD
row,Compound,inhibition (reported as % activation of signal)
1,CCCCC(=O)Nc1c2c(nn1-c1ccc([N+](=O)[O-])cc1)CS(=O)(=O)C2,0.28%
2,CCC/C=C(\CCC)C(NC(=O)Cc1ccccc1)c1ccc(C(=O)OC)cc1 (centres undefined),64.2% (active)
3,COc1ccc(-c2[nH][nH]c(=O)c2NC(=O)c2ccc([N+](=O)[O-])cc2)cc1,-19.5%
4,Cc1cc(N2CCCC2)ccc1NC(=O)COc1ccc(Cl)cc1,59.6% (active)
5,CC(C)(C)n1nc(Cc2cccc3ccccc23)c(C#N)c1N,3.39%
6,Cc1nn(C)cc1N1C(=O)c2cccc3c(N)ccc(c23)C1=O,65% (active)
7,NC(=O)COc1ccc(NC(=O)c2ccccc2-c2ccccc2)cc1,1.27%
8,CCc1nnc(NS(=O)(=O)c2ccc(NC(=S)NC(=O)/C=C/c3cccs3)cc2)s1,9.17%
9,CC(=O)NC1C(Oc2ccc(C)cc2)OC2COC(c3ccco3)OC2C1O (centres undefined),3.51%
10,O=C1CC(c2ccccc2)CC(O)=C1C=NCCN1CCOCC1 (centres undefined),0.18%
11,O=C(COc1ccc(/C=N/NC(=O)c2ccc(O)cc2)cc1)Nc1ccc([N+](=O)[O-])cc1,54% (active)
12,Cc1ccc(NS(=O)(=O)c2c(C)[nH]c(C)c2C(=O)N2CCCCC2)c(C)c1,12.2%
13,O=C(NNC1=NCCC1)c1cccc(S(=O)(=O)N2CCCCC2)c1,2.1%
14,Cc1ccc(OCC(=O)Nc2ccc(-c3nnc(-c4ccco4)o3)cc2)cc1,56% (active)
15,CC1(C)CC(=O)C(C=NCCC2=CCCCC2)=C(O)C1,6.68%
16,Cc1nnc(SCC2=C(C(=O)O)N3C(=O)C(NC(=O)Cn4nc(C)c(Cl)c4C)C3SC2)s1 (centres undefined),2.36%
17,CC(C)C1CC2=C(C(=O)OC(C)(C)O2)C(c2ccc(F)cc2)O1 (centres undefined),0.41%
18,O=C(NCCS(=O)(=O)c1ccc(Br)cc1)c1ccccc1Cl,2.79%
19,CC(C)(C)c1ccc(S(=O)(=O)N2CCN(C(=O)c3ccc4c(c3)C(=O)N(Cc3ccncc3)C4=O)CC2)cc1,-1.88%
20,Cc1ccc2[nH]c(=O)c(CN3CCCCC3)c(-c3ccccc3)c2c1,-7.9%
21,CCc1ccc(C(=O)C(C)OC(=O)CN2C(=O)NC3(CCCC3)C2=O)cc1 (centres undefined),3.64%
22,CCCc1nc(-c2cc3cc(C)ccc3[nH]c2=O)no1,-2.69%

row,Compound,inhibition (reported as % activation of signal)
1,COc1cc(C(C)=O)ccc1OC(C)C(=O)Nc1ccc(S(=O)(=O)N2CCCC2)cc1 (centres undefined),-3.33%
2,COc1cccc(C(=O)Nc2ccc(N3CCCC3)cc2)c1,91.3% (active)
3,COc1ccc(Cc2cc(-c3ccc(F)cc3)n[nH]c2=O)cc1,-1.27%
4,O=C(CCc1nnc2ccc(NCc3ccco3)nn12)Nc1cc(F)ccc1F,29.7%
5,C=CCNC(=O)COC(=O)CNC(=O)c1cc(Cl)cc([N+](=O)[O-])c1,6.93%
6,C=C(Br)CN1CCN(CC(=C)Br)CC1,1.67%
7,CC1(C(=O)NS(=O)(=O)c2ccccc2)CCN1C(=O)c1ccccc1 (centres undefined),-2.49%
8,COC(=O)COc1ccc2c(c1C)O/C(=C\c1ccco1)C2=O,-2.61%
9,O=C(Cc1ccc([N+](=O)[O-])cc1)NCCS(=O)(=O)N1CCN(c2ccccc2)CC1,-1.35%
10,CCCCC(=O)N(c1ccc(OC)cc1)C1C=CS(=O)(=O)C1 (centres undefined),-1.75%
11,O=C(NCc1ccco1)c1cnn2c(C(F)(F)F)cc(-c3ccco3)nc12,-0.51%
12,COc1ccccc1-c1oc2ccccc2c1C#CCCCCO,-0.24%
13,Cc1n[nH]c(=O)nc1N/N=C/c1cccs1,3.53%
14,NC(CSC1(c2ccccc2)c2ccccc2-c2ccccc21)C(=O)O (centres undefined),38.3%
15,COc1ccc(OCC(=O)NNC(=O)C2CCC2)cc1,0.09%
16,CCOC(=O)c1cccc(NC(=O)c2ccc(F)cc2F)c1,2.92%
17,COc1ccc(NC(=O)CN(C)C(=O)c2ccc(COc3ccccc3)o2)cc1,1.54%
18,Cc1c(C(=O)N(Cc2ccccc2)Cc2cccnc2)cnn1-c1ccc(F)cc1,0.01%
19,Cc1cccc(-c2cnc(C(O)c3cc(C)cc(C)c3)[nH]2)c1 (centres undefined),4.05%
20,CCS(=O)(=O)C1=NSC2=NC(=O)/C(=C\c3ccc(OS(=O)(=O)c4ccccc4)cc3)C(=N)N21,-8.29%
21,COc1ccc(-c2cc(NC=O)c3ncc(-c4cc(OC)c(OC)c(OC)c4)n3c2)c(OC)c1,-21.8%
22,C=CC1=C(C(=O)O)N2C(=O)[C@@H](NC(=O)/C(=N\OCC(=O)O)c3csc(N)n3)[C@H]2SC1,81.2% (active)

# From PubChem BioAssay AID588458 (Sanford-Burnham Center for Chemical Genomics, 2011)
